A short description of assay [1]: inhibitors of TNFa-induced NFkB p65 translocation, primary screen, imaging, HUVEC, MLSMR starter and 10KST1 sets (AID 438;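 active = inhibition above 20% together with a positive visual image hit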;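 also: compound added about 3h40 before a 20 min TNFalpha stimulation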;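 as to inhibition: signal is the nuclear over cytoplasmic p65 intensity ratio per well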). The note with it: HUVEC TNFa-induced p65 nuclear translocation; cell count: measured here: nuclei count (cytotoxicity indicator), at 2.08 µM; inhibition: at 2 µM, stronger effect = higher value, 0% TNFa-plus-vehicle, 100% no-TNFa wells.
A short description of assay [2]: reduction of polyQ htt aggregates in cells – imaging, exon1htt(103Q)mCFP cells, high-content imaging, primary screen (AID 483;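 active = visual image review flags a hit and inhibition of aggregation exceeds 20%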;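 also: compound exposure lasted 3 days before fixation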;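 as to nuclei count: percent of the per-plate median nuclei count of sample wells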). Particulars: exon1htt(103Q)mCFP cell line, aggregate imaging, at 2 µM; inhibition of aggregation: stronger effect = higher value; nuclei count: measured here: cell count, toxicity.
A short description of assay [3]: endothelial E-selectin expression blockers – imaging, HUVEC, immunofluorescence, MLSMR starter and 10KST1 sets, primary screen (AID 487;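 active = visually confirmed hit in the image check and inhibition above 20%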;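 as to inhibition: signal is fraction of cell area covered by stained E-selectin grains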;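 as to nuclei count: 100% = median nuclei count of all wells on the same plate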). Particulars: HUVEC TNFalpha-induced E-selectin immunofluorescence imaging, at 2 µM; inhibition: stronger effect = higher value; nuclei count: measured here: cell number, toxicity.
For assay [4], the target named is Voltage-gated potassium channel subunit beta-2 (Rattus norvegicus) (UniProt P62483). Nature of the assay: inhibitors of rat Kvbeta2 reductase activity – biochemical, NADPH fluorescence, primary screen (AID 622;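 active = fluorescence slope higher than the sample average by over 3 SD, cut at about -0.22 in these data, passing the limit was not always enough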;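 also: slope of raw intensity against log time taken from 70 to 1610 s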). Particulars: recombinant KvBeta, 4-cyanobenzaldehyde reduction, at 10 µM, stronger effect = higher value.
Assay [5] shares this target. Nature of the assay: enhancers of rat Kvbeta2 NADPH turnover – biochemical, NADPH fluorescence, primary screen (AID 623;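 active = NADPH fluorescence slope more negative than the mean of all samples by about 3 SD, 99.7% confidence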;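 also: fluorescence intensity change per second fitted from 20 to 320 s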). The note with it: Recombinant KvBeta, NADPH fluorescence decrease slope, 10 min; at 10 µM; stronger effect = lower value.
In assay [6] the target is Alpha-2C adrenergic receptor (Homo sapiens) (UniProt P18825). In words: compounds altering alpha2C-coupled GIRK flux – cell-based, HEK293 alpha2C/GIRK1/2, thallium flux, primary screen (AID 624;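 active = fluorescence slope after compound addition differing from the mean of all screened samples at 99.7% confidence, in either direction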;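 also: slope of fluorescence ratio to pre-addition baseline per second over 15 to 24 s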). The note with it: thallium flux BTC fluorescence, at 10 µM, actives lie on both sides.
Assay [7] in a line: blockers of RIG-like receptor reporter activation – cell-based, Sendai virus stimulus, luciferase, 10K MLSCN set, TLR/RLR signaling modifier project, primary screen (AID 602276;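 active = inhibition at or above 50% at 10 µM; inactive = inhibition below 50%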;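 also: firefly luciferase from ISG56 promoter only with Renilla not read in this screen; 0% = Sendai virus plus DMSO and 100% = medium plus DMSO without virus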). The note with it: HEK293 RL24 IRF3 luciferase reporter, at 10 µM, stronger effect = higher value. Background: In a reporter assay the amount or activity of a reporter protein is the signal.
A short description of assay [8]: TLR3 IRF3 reporter activation blockers – cell-based, poly I:C stimulus, luciferase, 10K MLSCN set, primary screen (AID 602277). The note with it: HEK293-TLR3 RL24 IRF3 luciferase reporter, at 10 µM, stronger effect = higher value.

Calls of active or inactive are those of the source.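 The calls were made as follows, unless noted: active = inhibition of the reporter signal at or above 50%; inactive = inhibition below 50%.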

Consider ten compounds from PubChem BioAssay.

As usually defined, the inhibition is the drop in the measured response relative to a control, in per cent.

Sequence of Alpha-2C adrenergic receptor (Homo sapiens) (P18825 whole entry, looked up): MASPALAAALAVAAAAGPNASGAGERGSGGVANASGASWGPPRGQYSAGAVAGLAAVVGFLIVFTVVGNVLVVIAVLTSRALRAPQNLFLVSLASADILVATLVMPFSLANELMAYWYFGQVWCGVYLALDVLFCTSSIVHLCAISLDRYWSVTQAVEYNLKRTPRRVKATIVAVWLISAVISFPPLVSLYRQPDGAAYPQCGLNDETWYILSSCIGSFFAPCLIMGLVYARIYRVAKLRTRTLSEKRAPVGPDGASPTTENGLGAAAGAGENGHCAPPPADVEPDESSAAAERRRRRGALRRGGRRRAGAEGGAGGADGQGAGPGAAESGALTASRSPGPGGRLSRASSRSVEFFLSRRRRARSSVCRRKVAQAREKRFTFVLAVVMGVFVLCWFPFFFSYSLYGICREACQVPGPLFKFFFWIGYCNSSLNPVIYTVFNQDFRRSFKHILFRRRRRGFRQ
Sequence of Voltage-gated potassium channel subunit beta-2 (Rattus norvegicus) (P62483 whole entry, looked up): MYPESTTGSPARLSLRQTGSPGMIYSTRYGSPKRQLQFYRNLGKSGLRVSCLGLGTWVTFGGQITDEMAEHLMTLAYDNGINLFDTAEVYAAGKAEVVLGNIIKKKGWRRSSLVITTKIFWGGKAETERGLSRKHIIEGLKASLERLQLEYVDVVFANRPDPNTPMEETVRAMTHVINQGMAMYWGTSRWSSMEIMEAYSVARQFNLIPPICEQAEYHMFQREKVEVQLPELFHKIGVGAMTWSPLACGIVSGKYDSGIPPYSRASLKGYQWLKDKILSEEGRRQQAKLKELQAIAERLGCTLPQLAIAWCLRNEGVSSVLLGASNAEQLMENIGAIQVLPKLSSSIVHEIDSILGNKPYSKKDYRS

Take `COc1ccc(CNC(=O)c2nnn(Cc3ccc(OC)cc3)c2N)cc1`: the cell count in assay [1] came out at 649. Also, the inhibition in assay [1] was 2.8% (inactive); in assay [3], -6.7% (inactive); in assay [7], 12.2% (inactive); in assay [8], 22.1% (inactive). For the same compound, the inhibition of aggregation in assay [2] is -8.9% (inactive). The nuclei count in assay [2] came out at 84.9%; in assay [3], 92.2%. In assay [4], the fluorescence slope is -0.624 (inactive). For the same compound, in assay [5], the NADPH fluorescence slope is -2.4e-05 (inactive). In assay [6], the slope was 0.00639 (inactive).
For the compound `Cc1ccc(-c2cn3nc(C)c(C)nc3n2)cc1`, in assay [1], the cell count stood at 778. Moreover, the inhibition in assay [1] is -23.3% (inactive); in assay [3] it was -35.5% (inactive); in assay [7] it was 20% (inactive); in assay [8], 1.39% (inactive). Also, in assay [2], the inhibition of aggregation was -5.7% (inactive). Besides, the nuclei count in assay [2] was found to be 119%; in assay [3], 121%. Moreover, the fluorescence slope in assay [4] is -0.007 (active). For the same compound, the NADPH fluorescence slope in assay [5] is -3.4e-06 (inactive). Moreover, the slope in assay [6] was 0.00494 (inactive).
In the case of `O=C(CC1CCS(=O)(=O)C1)Nc1ccc[nH]c1=O` (stereo not given), in assay [1], the cell count turned out to be 475. In addition, the inhibition in assay [1] was -4.7% (inactive); in assay [3], 42.5% (inactive); in assay [7], 16.2% (inactive); in assay [8] it was 8.75% (inactive). Besides, the inhibition of aggregation in assay [2] is -4.6% (inactive). Further, the nuclei count in assay [2] came out at 63.8%; in assay [3] it was 49%. Further, the fluorescence slope in assay [4] was -0.41 (inactive). In assay [5], the NADPH fluorescence slope is -6.4e-05 (inactive). For the same compound, the slope in assay [6] was 0.0024 (inactive).
Regarding `O=C(c1ccc(Br)o1)N(c1ccc(Br)cc1)C1C=CS(=O)(=O)C1` (stereo not given), the cell count in assay [1] was found to be 553. For the same compound, the inhibition in assay [1] was -21.1% (inactive); in assay [3], -74.4% (inactive); in assay [7] it was -8.65% (inactive); in assay [8], -3.46% (inactive). In assay [2], the inhibition of aggregation was 4.2% (inactive). Besides, the nuclei count was determined as 108% in assay [2] and 121% in assay [3]. For the same compound, in assay [4], the fluorescence slope is -0.377 (inactive). Also, the NADPH fluorescence slope in assay [5] was 3.2e-05 (inactive). Besides, in assay [6], the slope was 0.00592 (inactive).
For the compound `CC1CCCc2sc3nc(NCc4ccco4)n4ncnc4c3c21` (stereo not given), the cell count in assay [1] was 335. For the same compound, the inhibition was 7.7% (inactive) in assay [1], 5.2% (inactive) in assay [3], 2.57% (inactive) in assay [7] and -0.465% (inactive) in assay [8]. Moreover, in assay [2], the inhibition of aggregation is 8.4% (inactive). For the same compound, the nuclei count in assay [2] came out at 17.7%; in assay [3], 112%. Further, the fluorescence slope in assay [4] was -0.514 (inactive). Also, the NADPH fluorescence slope in assay [5] is -9.2e-06 (inactive). Further, the slope in assay [6] is 0.00555 (inactive).
For `Cc1ccc(C)c(NC(=O)CSc2nnc(-c3ccccc3)o2)c1`, the cell count in assay [1] came to 613. Moreover, the inhibition in assay [1] was -6% (inactive); in assay [3] it was -45.1% (inactive); in assay [7], 10% (inactive); in assay [8] it was 29.3% (inactive). The inhibition of aggregation in assay [2] is 18.9% (inactive). The nuclei count was 89.2% in assay [2] and 104% in assay [3]. Besides, in assay [4], the fluorescence slope is -0.543 (inactive). In addition, the NADPH fluorescence slope in assay [5] was 8.3e-06 (inactive). For the same compound, the slope in assay [6] was 0.00712 (inactive).
As to `CS(=O)(=O)N1CCc2cc(S(=O)(=O)Nc3ccc4oc5c(c4c3)CCCC5)ccc21`, the cell count in assay [1] was found to be 484. Also, the inhibition is 7.3% (inactive) in assay [1], -40% (inactive) in assay [3], 11.9% (inactive) in assay [7] and 3.23% (inactive) in assay [8]. In addition, the inhibition of aggregation in assay [2] is -8.4% (inactive). The nuclei count in assay [2] turned out to be 104%; in assay [3], 121%. For the same compound, the fluorescence slope in assay [4] is -0.531 (inactive). In addition, in assay [5], the NADPH fluorescence slope was 1.3e-05 (inactive). Moreover, the slope in assay [6] is 0.00786 (inactive).
Turning to `Cc1ccccc1N1OC2C(=O)N(c3ccc(F)cc3)C(=O)C2C1c1ccccn1` (stereo not given), the cell count in assay [1] is 680. The inhibition was -3.5% (inactive) in assay [1], -36.7% (inactive) in assay [3], 10.4% (inactive) in assay [7] and 21.1% (inactive) in assay [8]. Besides, the inhibition of aggregation in assay [2] is -5.9% (inactive). The nuclei count in assay [2] came out at 96.3%; in assay [3], 152%. Moreover, in assay [4], the fluorescence slope is -0.607 (inactive). The NADPH fluorescence slope in assay [5] was -1.4e-05 (inactive). Moreover, the slope in assay [6] is 0.00636 (inactive).
Regarding `COc1ccc(-c2noc(CN(C(=O)C(C)(C)C)C(C)C)n2)cc1`, the cell count in assay [1] worked out at 420. Moreover, the inhibition was 5% (inactive) in assay [1], -73% (inactive) in assay [3], -16.3% (inactive) in assay [7] and -34% (inactive) in assay [8]. The inhibition of aggregation in assay [2] was 10.8% (inactive). Moreover, the figures for the nuclei count in assay [2] and in assay [3] were 93% and 117%, respectively. Further, in assay [4], the fluorescence slope is -0.43 (inactive). In assay [5], the NADPH fluorescence slope was -5.1e-05 (inactive). The slope in assay [6] was 0.00416 (inactive).
For `CCCCNC(=O)CSc1nc2ccc(N3CCOCC3)cc2c(=O)n1CCc1ccccc1`, the cell count in assay [1] is 533. The inhibition in assay [1] was -0.8% (inactive); in assay [3] it was -18.8% (inactive); in assay [7], 2.7% (inactive); in assay [8] it was 10.3% (inactive). Also, the inhibition of aggregation in assay [2] was 28.7% (active). Moreover, the results for the nuclei count in assay [2] and in assay [3] were 48.9% and 110%, respectively. For the same compound, the fluorescence slope in assay [4] was -0.565 (inactive). Besides, in assay [5], the NADPH fluorescence slope is -1.2e-05 (inactive). For the same compound, the slope in assay [6] was 0.00671 (inactive).
